# PubChem BioAssay (NCATS)
# Inconclusive results are not listed. Calls of active or inactive are those of the source. Unless noted, calls come from the whole dose curve; as a rule, active = well fitted curve in the direction sought with a large enough effect; inconclusive = small, poorly fitted or top-dose-only effect, or another doubt; inactive = no such curve, though single readings can be large; an effect the other way counts as inactive or inconclusive.
# Tests used:
# [1] = AP1 Signaling Pathway (AID 357; active = well fitted curve in either direction with a large enough effect, not every such curve was filed as active;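 note: ME-180 reporter cells stimulated with EGF at its EC50 level; % is set by controls: 0 for no effect and ±100 for the full control effect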); settings: ME-180 AP-1-bla reporter, EGF-induced, beta-lactamase ratio, 5 h; at 7.69 µM (top of the series) unless noted
# Summary of the method: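 A ratiometric CCF4 readout (405 nm excitation; 460 and 530 nm emission) quantified AP-1-driven beta-lactamase in ME-180 cells after 5 h with compound and EC50 EGF; AC50 values were derived for activators and inhibitors.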
# [2] = molecular target: Cytochrome P450 1A2 (Homo sapiens) (UniProt P05177); experiment: p450-cyp1a2 (AID 410; calls by dose curve; note: potency is the fitted concentration of half-maximal effect); settings: recombinant CYP1A2, luciferin-ME demethylation, luminescence; series mostly up to 57 µM
# Summary of the method: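 Luminescent demethylation readout: Luciferin-ME (100uM, equal to Km) turned over by 20nM CYP1A2 for 60 min at room temperature after NADPH regeneration addition, following 10 min compound preincubation. Normalization used 57 uM furafylline as full inhibition.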
# [3] = Stat Signaling Pathway (AID 446; active = well fitted curve in either direction with a large enough effect, not every such curve was filed as active;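 note: ME-180 cervical cancer cells given 40 pM IL-6 alongside compound; SIE-controlled beta-lactamase reporter measured as 460/530 nm FRET emission ratio; % is set by controls: 0 for no effect and ±100 for the full control effect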); settings: ME-180 SIE beta-lactamase reporter, IL-6 stimulated, 5 h; at 7.69 µM (top of the series) unless noted
# Summary of the method: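 Compound effects on IL-6-induced STAT reporter activity were measured in ME-180 cells. After overnight culture, cells were co-treated with 40 pM IL-6 for 5 hrs before beta-lactamase substrate loading at room temperature.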
# [4] = molecular target: Glucocorticoid receptor (Homo sapiens) (UniProt P04150); experiment: GR-GFP Redistribution (AID 450;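 active = compounds whose dose series gives a full or clear partial fitted curve of increased nuclear translocation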; note: potency is the fitted concentration of half-maximal effect); settings: U2OS GR-GFP nuclear translocation, laser cytometry, 2 h
# [5] = molecular target: Glucocorticoid receptor (Homo sapiens) (UniProt P04150); experiment: GR-EFC Redistribution (AID 451; calls by dose curve; note: potency is the fitted concentration of half-maximal effect); settings: CHO-K1 GR-EFC translocation, beta-gal luminescence, 2 h
# Summary of the method: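 Translocation of GR-ED fusion to nuclear EA restores b-gal, read by luminescence after 1 h room-temperature detection. Engineered CHO-K1 biosensor cells, 1,000/well, exposed 2 h at 37 C to titrations up to 46 uM final.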
# [6] = molecular target: Mitogen-activated protein kinase 10 (Mus musculus) (UniProt Q61831); experiment: JNK3 AlphaScreen Assay (AID 530; active = well fitted curve in either direction with a large enough effect, not every such curve was filed as active;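 note: kinase came from lysate of stimulated human HepG2 cells; signal reports phosphorylation of biotinylated GST-cJun 1-79 at Ser73 with 10 µM ATP; % is set by controls: 0 for no effect and ±100 for the full control effect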); settings: JNK3 lysate, c-Jun phosphorylation; series mostly up to 57.1 µM
# Summary of the method: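 qHTS titrations with 15 min compound pre-incubation before adding ATP (10 uM final). Read-out: AlphaScreen of Ser73-phosphorylated biotin-GST-cJun using HepG2 lysate JNK3 activated by IL-1β and TNFα.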
# [7] = molecular target: 3',5'-cyclic-AMP phosphodiesterase 4B (Homo sapiens) (UniProt Q07343); experiment: qHTS Assay for Inhibitors of PDE-IV (AID 607; active = well fitted activation curve with a large enough effect in the main read-out, with a control signal flat, not every such curve was filed as active; note: % of control where 0% means no effect); settings: HEK293 ACTOne CNG channel cells, membrane potential fluorescence; series mostly up to 22.9 µM
# Summary of the method: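 ACTOne HEK293 cells carry a modified cAMP-gated CNG channel and express endogenous PDE4; plated 1000 cells/well, compounds up to 22.9 uM final. Membrane-potential dye fluorescence (ex 535/em 590) was read; parental cells received 10 uM forskolin + 100 uM RO 20-1724.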
# [8] = qHTS Assay for Lipid Storage Modulators (AID 1519; calls by dose curve); settings: Drosophila S3 cells, BODIPY lipid droplet/cell ratio, laser cytometry, cells loaded with oleic acid; for activity change, negative = inhibition: at 57.5 µM (top of the series)
# Summary of the method: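 Cells seeded at 5,000 per well were treated with compounds over a concentration series and loaded with oleic acid (400 uM, as added). Lipid droplet fluorescence (488 nm excitation, 500-530 nm channel) was read by laser-scanning cytometry and normalized to 20 uM Triacsin C.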
# [9] = molecular target: Dual specificity protein kinase CLK4 (Homo sapiens) (UniProt Q9HAZ1); experiment: qHTS Assay for Inhibitors of CDC-like Kinase 4 (Kinase-Glo Assay) (AID 1770); settings: recombinant Clk4, Kinase-Glo ATP depletion luminescence; series mostly up to 66.7 µM; note: % is set by controls: 0 for no effect and ±100 for the full control effect; nearly all actives have a fitted effect of over 65% in size
# Summary of the method: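 Clk4 25 nM, RS peptide 100 uM, ATP 1 uM, pH 7.5 Tris, 10 mM MgCl2, 2.5 mM DTT; 4.5 h RT; ATP depletion read by Kinase-Glo luminescence.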
# [10] = molecular target: Dual specificity protein kinase CLK4 (Homo sapiens) (UniProt Q9HAZ1); experiment: qHTS Assay for Inhibitors of CDC-like Kinase 4 (ADP-Glo Assay) (AID 1771); settings: recombinant CLK4, ADP-Glo luminescence; series mostly up to 80 µM; note: % is set by controls: 0 for no effect and ±100 for the full control effect; nearly all actives have a fitted effect of over 70% in size
# Summary of the method: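 ADP production was read by ADP-Glo luminescence after residual ATP depletion, following 1 h room-temperature reaction of 25 nM Clk4, 1 uM ATP and 100 uM RS peptide with MgCl2, EGTA, DTT and Triton X-100.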
# [11] = molecular target: Dual specificity protein kinase CLK4 (Homo sapiens) (UniProt Q9HAZ1); experiment: qHTS Assay for Inhibitors of CDC-like Kinase 4 (ADP-FP Assay) (AID 1795); settings: Transcreener ADP fluorescence polarization; series mostly up to 50 µM;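 note: recombinant human CLK4 phosphorylating RS repeat peptide at 1 µM ATP; % is set by controls: 0 for no effect and ±100 for the full control effect; nearly all actives have a fitted effect of over 60% in size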
# Summary of the method: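 Kinase activity was followed as ADP output, converted from fluorescence polarization with a calibration curve. Reactions ran one hour at low ATP (1 uM) with RS peptide substrate.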
# [12] = molecular target: Ubiquitin carboxyl-terminal hydrolase 1 (Homo sapiens) (UniProt O94782); experiment: Inhibitors of USP1/UAF1: Pilot qHTS (AID 504865); settings: purified USP1/UAF1, Ub-rhodamine cleavage fluorescence; series mostly up to 54.9 µM;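 note: rhodamine fluorescence freed from ubiquitin-rhodamine substrate followed over time; top concentration of the series differs between compounds; % is set by controls: 0 for no effect and ±100 for the full control effect; nearly all actives have a fitted effect of over 35% in size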
# Summary of the method: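 Enzyme-free wells gave the negative control, while test wells held 1nM USP1/UAF1 preincubated with compound for 15 min at room temperature. Ub-Rho at 150nM final started the reaction, and fluorescence at 480/540 nm was recorded kinetically.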
# [13] = Counterscreen qHTS for small molecule stabilizers of the endoplasmic reticulum resident proteome: GLuc-NoTag assay (AID 1508627); settings: Gaussia luciferase NoTag secretion counterscreen, luminescence, thapsigargin 100 nM for final 4 h; series mostly up to 76.4 µM;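 note: 0% = thapsigargin alone and -100% = DMSO vehicle control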
# Summary of the method: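 Counterscreen line: SH-SY5Y-GLuc-NoTag cells, treated with compound 19 hr before a 4 hr, 100 nM thapsigargin calcium depletion. Secreted Gaussia luciferase in the medium was measured by luminescence after coelenterazine was added (0.07x final), with cells unlysed.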
# [14] = Confirmatory qHTS for small molecule stabilizers of the endoplasmic reticulum resident proteome: Secreted ER Calcium Modulated Protein (SERCaMP) assay (AID 1508628); settings: SERCaMP secreted luciferase ER calcium/proteostasis reporter; series mostly up to 76.3 µM; note: nearly all actives have a fitted effect of over 40% in size; note: potency is the fitted concentration of half-maximal effect
# Summary of the method: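 Reporter secretion upon ER calcium depletion (100 nM thapsigargin, 4 h, 37C) is measured as medium luminescence with coelenterazine, after 16 h compound pretreatment of SH-SY5Y-GLuc-SERCaMP cells; primary at three concentrations up to 38.3 uM, follow-up at 11 (up to 76.6 uM).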
# [15] = molecular target: Lysosomal acid glucosylceramidase (Homo sapiens) (UniProt P04062); experiment: Glucocerebrosidase-p2 (AID 348; in the data active = potency below about 10 µM; note: potency is the fitted concentration of half-maximal effect); settings: purified GBA, blue fluorogenic substrate, 40 min
# Summary of the method: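 Normal human glucocerebrosidase (0.2 nM) with blue fluorogenic substrate (80 uM final) in citrate/phosphate pH 5.9 with 10mM sodium taurocholate, 0.01% tween-20; 40 min RT, NaOH/glycine stop; fluorescence Ex 365/Em 440; AC50 from a titration from 0.6 nM upwards.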
# [16] = NFAT Signaling Pathway (AID 444; active = well fitted curve in either direction with a large enough effect, not every such curve was filed as active;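 note: carbachol stimulus at about its EC50 of 1 µM final; % is set by controls: 0 for no effect and ±100 for the full control effect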); settings: Jurkat NFAT-bla M1, carbachol, beta-lactamase ratio, 5 h; at 7.69 µM (top of the series) unless noted
# Summary of the method: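 Read-out: CCF4 FRET ratio (460 nm/530 nm) after 1 h RT dye loading, used for %activity and AC50 from titration series. Cells: Jurkat NFAT-β-lactamase/M1 line, treated with compound plus 1 uM carbachol for 5 h, 37 °C.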
# [17] = Cell Viability qHTS for small molecule stabilizers of the endoplasmic reticulum resident proteome (AID 1508629); settings: cell viability counter-screen, 100 nM thapsigargin for final 4 h
# [18] = molecular target: Cytochrome P450 3A4 (Homo sapiens) (UniProt P08684); experiment: qHTS Assay for Activators of Cytochrome P450 3A4 (AID 885); settings: recombinant CYP3A4, Luciferin-PPXE luminescence, 60 min; series mostly up to 57.1 µM; note: nearly all actives have a fitted effect of over 65% in size
# Summary of the method: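 CYP3A4 activity: Luciferin-PPXE O-dealkylation, 25uM substrate, 200mM KPO4, RT throughout. Read-out is luciferase luminescence; higher values reflect activation.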
# [19] = Confirmation and Secondary Assay for Modulators of Hemoglobin Beta Chain Splicing at IVS2 654 locus (AID 910); settings: HeLa EGFP-654 splicing reporter, GFP fluorescence, 48 h; series mostly up to 38.3 µM;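 note: HeLa cells stably carrying EGFP split by mutant beta-globin IVS2-654 intron; per-well total GFP intensity by laser scanning cytometry after 2-day treatment; % of control where 0% means no effect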
# Summary of the method: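 Readout: per-well total peak green fluorescence (488 nm ex, 500–520 nm em) from objects 5–250 µm, reflecting correct splicing of an EGFP-654 reporter. Compounds were applied for 2 days at 37 °C to overnight-plated HeLa EGFP-654 cells; controls were DMSO and 500 nM IVS2-654 PNA.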
# [20] = qHTS Assay for Identification of Small Molecule Agonists for Hypoxia Response Element Signaling Pathway (AID 914; active = well fitted activation curve with a large enough effect in the signal ratio, with a control signal flat, not every such curve was filed as active; the % refers to the signal ratio; note: % of control where 0% means no effect); settings: ME-180 (cervical carcinoma) HRE-bla reporter, beta-lactamase ratio, CoCl2, 17 h; activation: stronger effect = higher value
# Summary of the method: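 Reporter activity (beta-lactamase, CCF4 460nm/530nm ratio) in HRE-bla ME-180 cells is recorded after 17 h compound exposure with EC50 CoCl2 at 37 degrees Celsius. AC50 values come from titration data.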
# [21] = Confirmation and Secondary Assay for Modulators of Hemoglobin Beta Chain Splicing at IVS2 705 locus (AID 930); settings: HeLa EGFP-705 splicing reporter, GFP fluorescence, 48 h; series mostly up to 38.3 µM;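 note: HeLa cells stably expressing the EGFP-705 splicing reporter; GFP fluorescence per well restored by corrected splicing of the IVS2-705 intron in EGFP; % of control where 0% means no effect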
# Summary of the method: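 Stable HeLa line with EGFP disrupted by mutant beta-globin intron 2 (705). Overnight attachment, then 2 days of compound at 37C, 5% CO2. Signal: peak GFP intensity summed over objects 5-250 µm.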
# [22] = measured here: cell count channel max response
# [23] = measured here: lipid channel max response
# 3',5'-cyclic-AMP phosphodiesterase 4B (Homo sapiens), sequence (Q07343 whole entry, looked up): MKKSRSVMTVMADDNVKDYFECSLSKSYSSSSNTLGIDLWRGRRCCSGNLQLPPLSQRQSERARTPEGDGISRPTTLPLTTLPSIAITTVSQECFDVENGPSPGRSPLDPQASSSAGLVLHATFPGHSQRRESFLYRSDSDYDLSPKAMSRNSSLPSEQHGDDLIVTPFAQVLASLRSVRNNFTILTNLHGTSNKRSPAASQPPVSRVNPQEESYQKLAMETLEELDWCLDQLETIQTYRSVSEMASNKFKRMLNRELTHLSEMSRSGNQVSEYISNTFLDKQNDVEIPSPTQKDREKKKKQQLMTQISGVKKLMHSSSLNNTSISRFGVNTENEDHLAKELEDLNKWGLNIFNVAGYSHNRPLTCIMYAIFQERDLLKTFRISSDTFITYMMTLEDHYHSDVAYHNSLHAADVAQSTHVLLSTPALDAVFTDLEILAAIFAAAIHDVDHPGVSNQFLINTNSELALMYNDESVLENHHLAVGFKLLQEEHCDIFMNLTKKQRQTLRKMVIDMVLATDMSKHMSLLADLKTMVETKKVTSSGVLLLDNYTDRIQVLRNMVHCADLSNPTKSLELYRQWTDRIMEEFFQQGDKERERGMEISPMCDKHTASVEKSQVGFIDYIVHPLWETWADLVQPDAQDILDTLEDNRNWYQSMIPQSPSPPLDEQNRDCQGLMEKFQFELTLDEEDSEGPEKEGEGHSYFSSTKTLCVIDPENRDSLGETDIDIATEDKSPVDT
# Lysosomal acid glucosylceramidase (Homo sapiens), sequence (P04062 whole entry, looked up): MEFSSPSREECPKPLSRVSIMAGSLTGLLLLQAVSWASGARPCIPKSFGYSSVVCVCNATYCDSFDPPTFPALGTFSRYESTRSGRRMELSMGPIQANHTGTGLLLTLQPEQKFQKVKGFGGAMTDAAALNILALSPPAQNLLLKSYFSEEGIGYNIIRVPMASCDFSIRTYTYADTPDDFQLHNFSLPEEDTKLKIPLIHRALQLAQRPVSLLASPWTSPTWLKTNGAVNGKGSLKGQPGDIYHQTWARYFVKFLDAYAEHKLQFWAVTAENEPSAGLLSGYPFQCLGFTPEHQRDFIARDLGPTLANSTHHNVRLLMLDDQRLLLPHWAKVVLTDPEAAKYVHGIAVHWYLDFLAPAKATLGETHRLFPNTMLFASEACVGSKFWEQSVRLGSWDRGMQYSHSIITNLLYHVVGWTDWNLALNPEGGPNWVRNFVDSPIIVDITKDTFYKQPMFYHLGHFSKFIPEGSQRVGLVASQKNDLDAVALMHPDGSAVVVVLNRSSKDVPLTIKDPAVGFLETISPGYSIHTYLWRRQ
# Cytochrome P450 3A4 (Homo sapiens), sequence (P08684 whole entry, looked up): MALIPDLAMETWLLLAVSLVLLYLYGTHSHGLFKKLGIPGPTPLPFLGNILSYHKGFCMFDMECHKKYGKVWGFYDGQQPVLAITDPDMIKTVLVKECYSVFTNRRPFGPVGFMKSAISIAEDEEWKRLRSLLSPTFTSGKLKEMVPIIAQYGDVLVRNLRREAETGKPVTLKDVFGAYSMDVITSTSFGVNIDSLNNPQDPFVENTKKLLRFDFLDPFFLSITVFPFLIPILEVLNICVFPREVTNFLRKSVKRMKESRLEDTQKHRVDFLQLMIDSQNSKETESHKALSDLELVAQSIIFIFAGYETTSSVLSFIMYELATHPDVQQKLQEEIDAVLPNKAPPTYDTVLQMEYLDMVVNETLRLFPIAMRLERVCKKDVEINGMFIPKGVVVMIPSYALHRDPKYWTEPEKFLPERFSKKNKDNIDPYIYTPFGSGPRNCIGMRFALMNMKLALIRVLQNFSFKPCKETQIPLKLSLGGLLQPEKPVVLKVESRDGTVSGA
# Glucocorticoid receptor (Homo sapiens), sequence (P04150 whole entry, looked up, the tested form may be a part): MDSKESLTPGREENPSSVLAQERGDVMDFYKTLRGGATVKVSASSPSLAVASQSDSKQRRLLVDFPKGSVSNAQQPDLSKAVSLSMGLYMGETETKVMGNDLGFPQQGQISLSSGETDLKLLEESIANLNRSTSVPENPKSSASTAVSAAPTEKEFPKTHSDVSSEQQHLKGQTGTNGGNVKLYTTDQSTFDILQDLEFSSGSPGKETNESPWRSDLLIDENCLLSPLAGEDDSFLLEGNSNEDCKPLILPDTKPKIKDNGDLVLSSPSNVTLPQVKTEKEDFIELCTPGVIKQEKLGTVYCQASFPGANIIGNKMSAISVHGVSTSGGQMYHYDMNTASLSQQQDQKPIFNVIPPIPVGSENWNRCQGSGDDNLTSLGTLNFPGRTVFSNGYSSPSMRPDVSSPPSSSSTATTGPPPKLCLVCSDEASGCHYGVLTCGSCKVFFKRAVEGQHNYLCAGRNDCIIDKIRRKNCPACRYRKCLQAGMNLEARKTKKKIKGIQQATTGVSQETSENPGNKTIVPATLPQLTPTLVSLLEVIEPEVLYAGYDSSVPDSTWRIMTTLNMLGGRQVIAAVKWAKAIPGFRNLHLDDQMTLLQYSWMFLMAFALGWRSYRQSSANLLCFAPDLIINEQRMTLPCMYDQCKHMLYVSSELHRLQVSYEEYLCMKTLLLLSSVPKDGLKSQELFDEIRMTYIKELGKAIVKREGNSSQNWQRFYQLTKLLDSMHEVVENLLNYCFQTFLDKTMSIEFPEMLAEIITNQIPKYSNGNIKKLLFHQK
# Dual specificity protein kinase CLK4 (Homo sapiens), sequence (Q9HAZ1 whole entry, looked up): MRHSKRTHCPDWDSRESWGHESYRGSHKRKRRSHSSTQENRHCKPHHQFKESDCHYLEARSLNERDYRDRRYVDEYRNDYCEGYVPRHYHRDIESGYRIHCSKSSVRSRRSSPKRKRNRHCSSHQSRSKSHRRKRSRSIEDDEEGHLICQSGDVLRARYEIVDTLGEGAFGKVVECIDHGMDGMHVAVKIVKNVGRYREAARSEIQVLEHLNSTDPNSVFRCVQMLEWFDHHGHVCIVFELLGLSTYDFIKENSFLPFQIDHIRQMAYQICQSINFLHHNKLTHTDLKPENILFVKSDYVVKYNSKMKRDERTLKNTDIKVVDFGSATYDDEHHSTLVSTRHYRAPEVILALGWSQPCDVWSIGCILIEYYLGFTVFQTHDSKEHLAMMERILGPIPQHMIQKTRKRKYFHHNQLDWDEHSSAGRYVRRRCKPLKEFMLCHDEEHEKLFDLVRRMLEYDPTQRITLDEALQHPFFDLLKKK
# Cytochrome P450 1A2 (Homo sapiens), sequence (P05177 whole entry, looked up): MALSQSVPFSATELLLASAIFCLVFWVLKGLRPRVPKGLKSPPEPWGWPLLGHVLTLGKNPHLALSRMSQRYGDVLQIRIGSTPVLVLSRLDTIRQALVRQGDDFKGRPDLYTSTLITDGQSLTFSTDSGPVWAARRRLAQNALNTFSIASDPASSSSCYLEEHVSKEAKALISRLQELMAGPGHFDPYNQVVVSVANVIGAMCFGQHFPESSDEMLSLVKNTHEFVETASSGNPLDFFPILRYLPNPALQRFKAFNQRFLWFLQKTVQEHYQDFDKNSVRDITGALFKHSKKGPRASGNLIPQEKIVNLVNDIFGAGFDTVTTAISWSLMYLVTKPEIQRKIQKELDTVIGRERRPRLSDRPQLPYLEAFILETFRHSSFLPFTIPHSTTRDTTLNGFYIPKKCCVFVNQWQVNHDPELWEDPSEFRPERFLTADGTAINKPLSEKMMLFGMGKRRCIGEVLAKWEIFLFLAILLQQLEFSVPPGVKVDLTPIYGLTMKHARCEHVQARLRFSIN
# Ubiquitin carboxyl-terminal hydrolase 1 (Homo sapiens), sequence (O94782 whole entry, looked up): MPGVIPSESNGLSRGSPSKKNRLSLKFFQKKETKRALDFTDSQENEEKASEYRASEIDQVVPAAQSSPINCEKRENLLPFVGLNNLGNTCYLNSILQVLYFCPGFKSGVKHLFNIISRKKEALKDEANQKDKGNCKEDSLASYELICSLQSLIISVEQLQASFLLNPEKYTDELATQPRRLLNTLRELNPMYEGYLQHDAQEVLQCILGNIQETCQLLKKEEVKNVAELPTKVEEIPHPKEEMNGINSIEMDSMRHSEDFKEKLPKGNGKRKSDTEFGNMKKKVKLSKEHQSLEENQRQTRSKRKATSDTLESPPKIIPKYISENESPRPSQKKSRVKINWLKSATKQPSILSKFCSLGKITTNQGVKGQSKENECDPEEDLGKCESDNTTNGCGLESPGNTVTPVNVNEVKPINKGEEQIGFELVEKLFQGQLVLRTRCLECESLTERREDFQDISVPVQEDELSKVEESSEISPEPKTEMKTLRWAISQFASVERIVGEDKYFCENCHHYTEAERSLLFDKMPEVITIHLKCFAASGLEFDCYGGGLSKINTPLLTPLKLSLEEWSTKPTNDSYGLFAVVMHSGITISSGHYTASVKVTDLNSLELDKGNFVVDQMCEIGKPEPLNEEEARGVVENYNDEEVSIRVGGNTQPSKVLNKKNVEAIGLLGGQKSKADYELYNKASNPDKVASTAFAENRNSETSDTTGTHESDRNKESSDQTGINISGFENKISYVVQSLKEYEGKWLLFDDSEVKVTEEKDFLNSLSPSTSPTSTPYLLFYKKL
smiles,measurement,setting,value
COc1ccc(-n2c(=O)c(-c3cccc(C#N)c3)nc3cnc(N4CCNCC4)nc32)cc1,"activity change, negative = inhibition",[1],6.83% (inactive)
same,Potency,[2],15.8 µM (active)
same,"activity, negative = inhibition",[3],13.3% (inactive)
same,Potency,[4],> 9.22 µM (inactive)
same,Potency,[5],> 46 µM (inactive)
same,outcome,[6],inactive
same,Potency,[7],inactive
same,"activity change, negative = inhibition",[8],9.59% (inactive)
same,max response,[8]; [22],24%
same,max response,[8]; [23],29.5%
same,Potency,[9],inactive
same,Potency,[10],inactive
same,Potency,[11],inactive
same,Potency,[12],inactive
same,Potency,[13],inactive
same,Potency,[14],25.1 µM (active)
COc1cccc(Cn2c(=O)c(C)nc3cnc(N4CCN(C)CC4)nc32)c1,Potency,[15],> 11.4 µM (inactive)
same,"activity change, negative = inhibition",[1],-0.444% (inactive)
same,"activity change, negative = inhibition",[16],5.99% (inactive)
same,"activity, negative = inhibition",[3],-11.6% (inactive)
same,Potency,[4],> 9.22 µM (inactive)
same,Potency,[5],> 46 µM (inactive)
same,outcome,[6],inactive
same,Potency,[7],inactive
same,"activity change, negative = inhibition",[8],-3.34% (inactive)
same,max response,[8]; [22],13.5%
same,max response,[8]; [23],7.13%
same,Potency,[9],inactive
same,Potency,[10],inactive
same,Potency,[11],inactive
same,Potency,[12],inactive
same,Potency,[13],inactive
same,Potency,[14],inactive
CCC(C)C(N)C(=O)NC(CC(N)=O)C(=O)NC(CC(C)C)C(=O)NC(CCCCN)C(=O)NC(C)C(=O)NC(CC(C)C)C(=O)NC(C)C(=O)NC(C)C(=O)NC(CC(C)C)C(=O)NC(C)C(=O)NC(CCCCN)C(=O)NC(CCCCN)C(=O)NC(C(=O)NC(CC(C)C)C(N)=O)C(C)CC (stereo not given),Potency,[13],inactive
same,Potency,[14],inactive
same,max response,[17],16.1% (inactive)
Cc1nc2cnc(N3CCN(C)CC3)nc2n(Cc2cccs2)c1=O,Potency,[15],> 11.4 µM (inactive)
same,"activity change, negative = inhibition",[1],6.23% (inactive)
same,Potency,[2],12.6 µM (active)
same,"activity change, negative = inhibition",[16],-2.27% (inactive)
same,"activity, negative = inhibition",[3],-2.61% (inactive)
same,Potency,[4],> 9.22 µM (inactive)
same,Potency,[5],> 46 µM (inactive)
same,outcome,[6],inactive
same,Potency,[7],inactive
same,Potency,[18],inactive
same,"activity change, negative = inhibition",[8],5.56% (inactive)
same,max response,[8]; [22],14%
same,max response,[8]; [23],22.2%
same,Potency,[13],inactive
same,Potency,[14],39.8 µM (active)
same,max response,[17],-5.25% (inactive)
Clc1ccccc1-c1nc(N2CCNCC2)c2ccccc2n1,Potency,[15],> 11.4 µM (inactive)
same,"activity change, negative = inhibition",[1],-2.1% (inactive)
same,Potency,[2],2.51 µM (active)
same,"activity change, negative = inhibition",[16],-0.528% (inactive)
same,"activity, negative = inhibition",[3],9.64% (inactive)
same,Potency,[4],> 46 µM (inactive)
same,Potency,[5],> 46 µM (inactive)
same,outcome,[6],inactive
same,Potency,[7],inactive
same,Potency,[18],inactive
same,outcome,[19],inactive
same,activation,[20],16.5% (inactive)
same,outcome,[21],inactive
same,"activity change, negative = inhibition",[8],3.77% (inactive)
same,max response,[8]; [22],7.62%
same,max response,[8]; [23],12%
same,Potency,[12],inactive
same,Potency,[13],inactive
same,Potency,[14],12.6 µM (active)
CN1CCN(c2ncnc3ccc(-c4ccccc4C#N)cc23)CC1,Potency,[15],> 11.4 µM (inactive)
same,"activity change, negative = inhibition",[1],15.1% (inactive)
same,Potency,[2],3.16 µM (active)
same,"activity change, negative = inhibition",[16],-9.23% (inactive)
same,"activity, negative = inhibition",[3],19.8% (inactive)
same,Potency,[4],> 46 µM (inactive)
same,Potency,[5],> 46 µM (inactive)
same,outcome,[6],inactive
same,Potency,[18],inactive
same,outcome,[19],inactive
same,outcome,[21],inactive
same,"activity change, negative = inhibition",[8],3.92% (inactive)
same,max response,[8]; [22],-20.1%
same,max response,[8]; [23],-16%
same,Potency,[13],inactive
same,Potency,[14],inactive
OC[C@H]1NC[C@H](O)[C@@H](O)[C@@H]1O,Potency,[13],inactive
same,Potency,[14],inactive
same,max response,[17],6.89% (inactive)
